# Shown is part of a subset that was picked to be rich in hits.
# Sfp inh: blocks B. subtilis Sfp PPTase activity. Q9F4F7. Biochemical Sfp PPTase activity, qHTS. Potency, µM, most hits filed as inhibitors. 310,000 compounds, 3.5% hits;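 further: the enzyme is Sfp with the accession as filed and its product quenches rhodamine fluorescence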
#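 Compounds were incubated with enzyme (final 15 nM) for 15 min at room temperature before substrate addition started the reaction. Fluorescence at 525 nm excitation, 598 nm emission was recorded immediately and after 30 minutes.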
# Glioma ERSR ind: ER stress response induction in glioma | U87-MG GRP78 promoter luciferase reporter, 16 h | AID 602332 | 420,000 compounds, 0.02% hits | Potency, µM, usual class: activators; further: series mostly up to about 76 µM; nearly all actives have a fitted effect of over 35% in size
#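 ERSR induction read as luciferase luminescence (Bright-Glo, 10 min at room temperature) in stably transfected human U87-MG glioma cells exposed to compounds for 16 h, using GRP78 as sensor.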
# VDR inh: vitamin D3 receptor (human) inhibition | P11473 | VDR-SRC2-3 peptide fluorescence polarization, 2 h | Potency, µM, hits mostly inhibitors | 400,000 compounds, 0.93% hits
# Target sequence (P11473 whole entry, looked up): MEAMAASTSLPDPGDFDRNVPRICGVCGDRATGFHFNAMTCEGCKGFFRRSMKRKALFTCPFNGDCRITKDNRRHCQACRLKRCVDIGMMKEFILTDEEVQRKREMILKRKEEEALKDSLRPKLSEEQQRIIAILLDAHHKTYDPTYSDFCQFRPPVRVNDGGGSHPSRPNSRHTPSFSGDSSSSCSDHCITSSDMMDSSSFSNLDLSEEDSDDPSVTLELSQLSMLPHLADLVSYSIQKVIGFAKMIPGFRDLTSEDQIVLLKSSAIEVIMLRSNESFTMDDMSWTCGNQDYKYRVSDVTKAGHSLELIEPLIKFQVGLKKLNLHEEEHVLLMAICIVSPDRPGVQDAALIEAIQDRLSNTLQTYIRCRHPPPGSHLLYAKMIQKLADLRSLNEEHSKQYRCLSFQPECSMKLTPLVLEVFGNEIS
#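 The screen uses fluorescence polarization to detect compounds that interfere with recruitment of the SRC2-3 coactivator peptide to VDR; plates are read after 2 h at room temperature.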
# 12-LOX inh: inhibitors of human 12S-lipoxygenase ALOX12; Potency, µM (highest dose often 108 µM), most hits filed as inhibitors; P18054; purified 12hLO, xylenol orange hydroperoxide absorbance; 580,000 compounds, 1.1% hits; AID 1671190
#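 Purified human 12hLO (150 nM final) in 25 mM Hepes, 0.01% Triton X-100, pH 7.0 was preincubated 15 min at room temperature with compound. Then 40 uM arachidonic acid was added, 30 min. Hydroperoxide was read by Fe-XO absorbance ratio 573/405 nm.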
# G9a inh: blocks human histone lysine methyltransferase G9a | G9a H3K9 monomethylation, AlphaScreen, 2 h | Potency, µM (top dose mostly 102 µM), most hits filed as inhibitors | AID 504332 | Q96KQ7 | 350,000 compounds, 8.8% hits; further: nearly all actives have a fitted effect of over 75% in size
#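 G9a (20 nM) was preincubated 15 min with compound, then reacted 2 h at room temperature with 500 nM biotin-H3K9 peptide and 20 µM SAM. Monomethyl-H3K9 detected by AlphaScreen using anti-H3K9me1 antibody.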
# Numbers stand for hits; i = inactive; ? = inconclusive; nt = no result given; ! = a repeat was not active; [ ] = dose if it differs, or a comment. The call rests on the fitted dose curve; in most records, active means well fitted curve in the direction sought with a large enough effect; inconclusive means small, poorly fitted or top-dose-only effect, or another doubt; inactive means no such curve, though single readings can be large; an effect the other way counts as inactive or inconclusive.
SMILES,Sfp inh,Glioma ERSR ind,VDR inh,12-LOX inh,G9a inh
CCOC(=O)c1cc(S(=O)(=O)Nc2ccc(Br)c(C)c2)[nH]n1,nt,i,i,?,2.5µM
COCCN1CCOc2nc(-c3cc4ccccc4o3)ncc2C1=O,nt,nt,nt,i,nt
CCn1nc(C(=O)OC(C)C(=O)Nc2ccccc2C)c2ccccc2c1=O (stereo not drawn),nt,nt,nt,i,nt
COc1cccc(NC(=O)CSc2nnc(-c3ccco3)c(-c3ccco3)n2)c1,10µM,i,89µM,i,2.8µM
Cc1ccc(NC(=O)C2=CC(c3ccc(C)cc3)=NS(=O)(=O)N2C)cc1,i,i,i,i,40µM
O=C(CCc1cccnc1)NCc1ccccn1,nt,nt,nt,i,nt
CCCS(=O)(=O)c1c(S(=O)(=O)CCC)c2c(N)cccn2c1C(=O)c1ccc(F)cc1,22µM,i,i,?,?
NC(=S)NCCC[C@H](N)C(=O)O,56µM,i,50µM,i,1.7µM!
C/C=C/C=C\C(=O)Nc1cccc(C2=NOC3(C2)C[C@H](C(N)=O)N(C(=O)/C=C/C)C3)c1 (stereo partly drawn),22.4µM,i,?,i,?
Clc1cccc(CN2CCCCCC2)c1,i,i,i,?,11µM
COc1ccc(-n2cc(-c3ccc(Br)cc3)[nH]c2=S)cc1,i,i,i,i,i
O=C(/C=C/c1cccc([N+](=O)[O-])c1)NC(=S)Nc1ccccc1C(=O)O,40µM,nt,nt,nt,45µM
Cc1ccccc1C(=O)Oc1cc(-c2ccc3c(c2)OCO3)cc(=O)c2c(C)oc(C)c12,nt,i,i,?,14.1µM
O=C(O)/C(=C/c1ccccc1)c1cccs1,nt,nt,nt,i,nt
Fc1ccccc1COc1ccc(Br)cc1CNc1nn[nH]n1,nt,nt,nt,i,nt
Cc1cc(C)cc(Oc2cc(NC(=O)c3cn(C)nc3C)cc([N+](=O)[O-])c2)c1,i,i,i,i,i
O=C1CCCc2c1cc(C(=O)NC1CCCC1)c(=O)n2-c1ccc(C(F)(F)F)cc1,nt,nt,nt,i,nt
O=S(=O)(N1CCCCC1)N1CCN(CC(O)COc2ccc3cc(Br)ccc3c2)CC1 (stereo not drawn),i,i,i,i,i[12.7 µM]
Cc1cccc(-c2nnc(SCc3nc4ccccc4[nH]3)n2Cc2ccco2)c1,i,i,i,i,50µM
O=S(=O)(NCc1ccccc1Cn1cccn1)c1ccc(Cl)c(C(F)(F)F)c1,nt,nt,nt,i,nt
CCn1c(SCC(=O)Nc2nccs2)nnc1-c1ccc(C)cc1,i,i,i,?,i
Cc1ccc(S(=O)(=O)N(CC(=O)NCCc2ccccc2)Cc2c(F)cccc2Cl)cc1,nt,nt,nt,i,nt
CCN1CCN(c2cc(C)c3cc(NC(=S)NCCN(C)C)ccc3n2)CC1,i,i,i,?,50µM
CN(C)CCCN1c2ccccc2Sc2ccccc21,i,i,i,?,45µM!
CC1(C)C(=O)Nc2ccccc2N1C(=O)COC(=O)c1cccc(O)c1,nt,i,i,i,nt
SMILES,Sfp inh,Glioma ERSR ind,VDR inh,12-LOX inh,G9a inh
COCCNC(=O)Cc1c[nH]c2ncc(-c3ccc(OC)cc3)cc12,nt,nt,nt,i,nt
O=S(=O)(Nc1nnc(C2CC2)s1)c1ccccc1,i,i,i,i,50µM
Cc1cccc(C)c1-n1c(=O)c2nc3ccccc3nc2c2ccccc21,nt,nt,nt,i,nt
O=C(CSc1nnc(-c2ccccc2O)o1)N1CCCCC1,i,i,i,i,10µM
COCCNCCCOc1ccc(Cl)cc1Br,i,i,i,i,11µM
O=C(Nc1nnc(Cc2ccccc2)s1)c1cc(=O)c2ccccc2o1,nt,nt,nt,i,nt
CCN(CC)c1ccc(NC(=O)c2cccc(F)c2)c(C)c1,i,i,i,?,28.2µM
CCc1cccc(N=c2c([N+](=O)[O-])nn(-c3ccc4c(c3)OCCO4)n2O)c1,i,i,i,i,28.2µM
Cc1nn(Cc2c(Cl)cccc2Cl)c(C)c1C(=O)NCc1ccc(C)n1C,i,i,i,i,79µM
COc1cc(OC)c(OC)cc1CN1CCCC(C(=O)N2CCCCC2)C1 (stereo not drawn),?,i,i,?,i[2.33 µM]
COc1ccccc1CNC(=O)Cc1c(C)c2ccc(OC)c(C)c2oc1=O,nt,nt,nt,i,nt
CCOC(=O)/C(=N/Nc1ccc(Br)cc1)N1CC(C)OC(C)C1 (stereo not drawn),nt,i,i,?,nt
CCN(CC)CCc1c(C)[nH]c(C(=O)OCc2ccccc2)c1C,i,i,i,i,79µM
CN(C(=O)COC(=O)CSc1ccc([N+](=O)[O-])cc1)C1CCS(=O)(=O)C1 (stereo not drawn),nt,i,i,i,50µM
